PfHsp90 yeast 2: inhibits growth of yeast expressing Plasmodium falciparum Hsp90; S. cerevisiae expressing PfHsp90, BacTiter-Glo ATP, 48 h; yeast lacking PDR1 and PDR3 efflux regulators; inhibition, % at 9.4 µM; 0.32% of 310,000 active;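 active = every replicate shows inhibition above about 80%, whatever the replicate mean, limit read from the data; inconclusive = mean inhibition reaches the set limit but some replicate falls short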;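 also: 0% = DMSO neutral controls and 100% = 20 µM radicicol positive controls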
SKKanGAS inh: SKKanGAS growth inhibition | 1.3% of 300,000 active | AID 1662 | inhibition, % at 7.5 µM | S. pyogenes SKKanGAS, kanamycin growth, BacTiter-Glo, 6 h;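 active = mean replicate score, as percent of positive control median, at least 50; inconclusive = mean below 50 but one replicate at or above 50; inactive = mean and every replicate below 50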;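 also: strain carries kanamycin resistance gene driven by streptokinase promoter and grows in 40 µg/ml kanamycin; loss of luminescence reflects streptokinase promoter inhibition or plain growth inhibition; 0% = median of DMSO wells and 100% = positive control at its reference dose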
ATG4B inh: ATG4B (human) cysteine protease inhibition; Q9Y4P1; ATG4B cleavage of LC3-PLA2, NBD-HPC fluorescence, 1 h; inhibition, % at 8.33 µM; 0.51% of 340,000 active; in the data active = inhibition above about 40%
Target sequence (Q9Y4P1 whole entry, looked up): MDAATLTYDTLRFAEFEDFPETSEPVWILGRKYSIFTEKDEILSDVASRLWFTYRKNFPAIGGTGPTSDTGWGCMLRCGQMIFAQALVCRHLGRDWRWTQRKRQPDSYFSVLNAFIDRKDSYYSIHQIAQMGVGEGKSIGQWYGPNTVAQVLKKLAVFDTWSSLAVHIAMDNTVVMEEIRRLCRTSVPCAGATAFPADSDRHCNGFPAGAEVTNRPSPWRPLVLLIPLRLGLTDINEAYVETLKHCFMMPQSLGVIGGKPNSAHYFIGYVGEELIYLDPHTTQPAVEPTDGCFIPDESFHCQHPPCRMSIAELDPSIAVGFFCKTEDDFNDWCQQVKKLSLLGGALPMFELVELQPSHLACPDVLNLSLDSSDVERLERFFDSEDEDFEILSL
TIM10 inh: inhibits growth of TIM10 yeast strain; AID 463195; 1.4% of 330,000 active; S. cerevisiae TIM10 strain growth, BacTiter-Glo luminescence, 24 h; inhibition, % at 10 µM;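 active = inhibition of 40% or more at the single tested concentration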;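 also: wild-type TIM10 isogenic control strain grown at permissive 25 °C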
tim10-1 inh: inhibits growth of tim10-1 mutant yeast. 2.2% of 330,000 active. inhibition, % at 20 µM. AID 463190. S. cerevisiae tim10-1 ts strain growth, BacTiter-Glo, 24 h;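 active = inhibition of at least 40%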;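 also: mutant grown at 25 °C; 0% = DMSO wells with yeast and 100% = wells holding no yeast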
tim23-1 inh: inhibits growth of tim23-1 mutant yeast; S. cerevisiae tim23-1 growth, BacTiter-Glo luminescence, 24 h; inhibition, % at 20 µM; 1.3% of 330,000 active; AID 463212;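 active = growth inhibition of the mutant yeast at or above 50%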;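 also: temperature-sensitive mutant grown at 25 °C; plate controls were DMSO-treated mutant yeast for no effect and medium wells lacking yeast for full effect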
tim10-1 confirm: confirmation of tim10-1 mutant yeast growth inhibitors; shares compounds with tim10-1 inh; S. cerevisiae tim10-1 ts strain growth, BacTiter-Glo, 24 h; inhibition, % at 20 µM; 56% of 7,400 active;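 active = inhibition of yeast growth at or above a set limit in either of two repeat tests at 20 µM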;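 also: tim10-1 mutant grown at permissive 25 °C to find synthetic lethal compounds; 0% = DMSO yeast wells and 100% = medium wells without yeast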
TIM10 conf: TIM10 yeast growth inhibition, confirmed | inhibition, % at 10 µM | S. cerevisiae tim10 strain growth, BacTiter-Glo luminescence, 24 h | AID 463215 | shares compounds with TIM10 inh | 63% of 4,600 active;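 active = inhibition of yeast growth at or above a set limit in either of two replicates at 10 µM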;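 also: this counterscreen used the strain with wild-type TIM10; 0% = yeast with DMSO and 100% = medium wells lacking yeast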
* marks the source's active call; other numbers are inactive results; ? = inconclusive; / = no result shown. This is a sample that favours compounds with a hit; in the whole collection about 4.7% have one here.

SMILES | PfHsp90 yeast 2 | SKKanGAS inh | ATG4B inh | TIM10 inh | tim10-1 inh | tim23-1 inh | tim10-1 confirm | TIM10 conf
O=C(Nc1cc(Cl)ccc1-n1cncn1)c1ccco1 | -38.5 | -1.4 | -10.7 | 0.9 | -0.4 | 0.6 | / | /
CN(C)C=Nc1ncc2c3ccccc3n(CCN(C)C)c2c1C#N | -1.0 | 5.1 | 2.3 | 75.8* | 51.3* | 44.3 | 64.0* | 74.8*
COc1ccccc1Cn1c(=O)c2ccccc2n2c(Sc3ncnc4sccc34)nnc12 | -0.1 | 5.1 | -21.3 | 44.9* | 43.3* | 45.1 | 34.5* | 29.9
Cc1cc(OCC(=O)NNC(=S)NC(=O)c2cccs2)ccc1Cl | -28.2 | / | -1.6 | 23.2 | 27.9 | 31.1 | / | /
COc1ccccc1-n1c2nc3ccccc3nc2c2c(=O)n(-c3cc(C)cc(C)c3)cnc21 | -6.6 | 27.9 | -2.3 | 25.0 | 26.4 | 33.5 | / | /
Cc1cccc(NC(=S)N/N=C2/CCCCc3ccccc32)c1 | -60.8 | 37.7 | 5.7 | 47.1* | 51.0* | 46.1 | 37.4* | 4.2
CCc1ccc(S(=O)(=O)/N=C2\C=C(Nc3ccc(O)cc3)C(=O)c3ccccc32)cc1 | -17.7 | 109.5* | 25.4 | 61.2* | 64.2* | 42.6 | 69.7* | 92.7*
O=C(c1ccc2[nH]c3c(c2c1)CCCC3)N1CCN(c2ccc(F)cc2)CC1 | -45.3 | 19.0 | -15.7 | 41.9* | 41.5* | 46.1 | 15.1 | -6.0
NC(=S)Nc1cccc2cc3ccccc3cc12 | 6.7 | 17.7 | -13.9 | 40.3* | 40.4* | 43.6 | 26.4 | 31.7*
Cc1onc(-c2ccccc2)c1C(=O)Nc1ccc(S(=O)(=O)Nc2nccs2)cc1 | -8.2 | 2.0 | 10.0 | -16.8 | 11.4 | 6.6 | / | /
CC1(CC(=O)N/N=C/c2ccc(OCc3ccc(Cl)cc3Cl)cc2)OCCCO1 | 23.4 | 12.4 | -9.6 | 49.2* | 63.3* | 42.0 | 41.1* | 1.9
CC(C)c1ccc(N2C(=O)CC(Sc3ncn[nH]3)C2=O)cc1 (stereo not given) | -47.7 | -2.6 | -0.9 | 69.3* | 45.6* | 0.2 | 51.9* | 62.5*
O=C(Nc1cccc(C(F)(F)F)c1)C1CCCN1S(=O)(=O)c1cccc2cccnc12 (stereo not given) | / | -0.2 | -0.6 | 39.7 | 27.8 | 48.1 | / | /
CCOC(=O)c1sc(NC(=O)CCN2CCCCCC2)c(C(=O)OCC)c1C | -2.3 | 3.7 | -3.2 | 44.1* | 60.8* | 10.1 | 51.1* | 42.7*
O=C(NC(=S)N1CCCCC1c1cccnc1)c1ccc(Br)cc1 (stereo not given) | 9.2 | 8.3 | 6.9 | 32.1 | 32.4 | 37.4 | / | /
CN(C)/C=N/c1cc(=O)[nH]c(=O)n1CC1CC1 | 3.4 | -1.8 | -1.0 | -4.2 | -18.7 | 4.3 | / | /
CCN1CCN(c2cc3c(nn2)Oc2ccccc2N3C)CC1 | 19.8 | 26.4 | 7.8 | 77.3* | 44.2* | 44.6 | 56.7* | 71.1*
Cc1ccccc1SCC(=O)Nc1cc(C(F)(F)F)ccc1N1CCOCC1 | -36.5 | -1.9 | -3.7 | 22.6 | 44.1* | 34.6 | 34.4* | /
Cc1ccc(/C=C2\SC(=S)N(C3CCS(=O)(=O)C3)C2=O)o1 (stereo not given) | -10.8 | 8.1 | -4.7 | 1.7 | 16.9 | 14.6 | / | /
CC(C)NC(=S)N/N=C1\CCCCC1C1CCCCC1 (stereo not given) | / | ? | 4.5 | 41.8* | 44.0* | 46.5 | 31.8* | 29.4
O=C1NN=C(c2ccccc2)CC1c1ccc(Cl)cc1Cl (stereo not given) | -10.6 | 0.7 | 14.4 | 42.1* | 50.2* | 49.1 | 37.6* | 57.0*
O=C(Nc1ccc(C(=O)N2CCN(c3ccc(Cl)cc3)CC2)cc1)C1=CSCCO1 | 3.3 | 25.6 | -3.2 | 47.5* | 47.5* | 31.5 | 48.5* | 45.4*
N/C(=N\OC(=O)c1ccccc1Cl)c1ccccn1 | 18.0 | 19.3 | 12.0 | 21.0 | 23.2 | 9.0 | / | /
CCCCOC(=O)c1ccc(Nc2ncnc3nc[nH]c23)cc1 | -3.9 | 4.1 | -0.3 | -7.4 | 11.6 | 11.5 | / | /
O=C(COc1cccc(Br)c1)NN=C1c2ccccc2-c2ccccc21 | -39.3 | -14.2 | -9.2 | 11.0 | 8.4 | 5.7 | / | /
SMILES | PfHsp90 yeast 2 | SKKanGAS inh | ATG4B inh | TIM10 inh | tim10-1 inh | tim23-1 inh | tim10-1 confirm | TIM10 conf
CCN1C(=O)/C(=C\c2nc3ccccc3c(=O)n2-c2ccccc2)c2ccccc21 | 5.0 | 5.8 | -2.2 | 43.4* | 42.2* | 49.7 | 33.0* | 18.3
CCC1(c2ccccc2)C(=O)N=C(N)N(C#N)C1=O (stereo not given) | / | / | -10.8 | / | / | / | / | /
Cc1cc(-c2nc3ncccc3o2)ccc1NC(=O)c1ccc([N+](=O)[O-])o1 | -14.5 | / | 31.3 | / | / | / | / | /
COc1ccc(CNC(=O)COC(=O)c2cccs2)cc1 | 3.1 | -2.6 | -6.2 | 11.4 | -2.0 | -1.7 | / | /
N/C(=N\OC(=O)Cc1ccc(-c2ccccc2)cc1)c1ccccn1 | -0.9 | 6.3 | 4.2 | 52.5* | 53.7* | 30.4 | 50.0* | 28.1
COCCCNC(=O)c1ccc(NS(C)(=O)=O)cc1 | 17.8 | 0.6 | 2.3 | -5.0 | -14.2 | -3.9 | / | /
COc1ccc(C(=O)Oc2cc(N)n(S(=O)(=O)c3ccc(C)cc3)n2)cc1 | 2.4 | 14.2 | -1.9 | 36.1 | 23.4 | 29.0 | / | /
CCOC(=O)C(c1ccccc1)C(Nc1ccccc1)c1ccccn1 (stereo not given) | -25.9 | -4.2 | -15.9 | 25.6 | 23.5 | 25.0 | / | /
COc1cccc(NC(=S)NN=C2CCCCCC2)c1 | 9.6 | 51.9* | -3.2 | 41.0* | 44.9* | 34.5 | 36.5* | 30.8
O=C(N/N=C/c1ccccn1)c1cc(-c2cccc3ccccc23)n[nH]1 | -19.8 | 4.2 | 8.4 | 17.4 | -2.2 | 15.5 | / | /
O=C(NC12CC3CC(CC(C3)C1)C2)c1ccc(-c2cccc(Cl)c2)o1 | 29.6 | 9.1 | -2.2 | 46.7* | 47.3* | 47.3 | 35.6* | -17.5
CC1CN(c2nc3c(c(=O)n(Cc4ccc(Cl)c(Cl)c4)c(=O)n3C)n2C)CC(C)O1 (stereo not given) | -39.7 | 14.8 | -19.5 | 45.2* | 48.8* | 38.6 | 43.5* | 33.4*
O=C(N/N=C\c1ccccc1OCc1ccccc1)c1ccco1 | -12.5 | -12.4 | 3.6 | 50.3* | 43.4* | 33.8 | 21.6 | 31.0*
Cn1c(=O)c2nc(-c3ccccc3)oc2c2ccccc21 | / | 2.0 | -23.9 | 58.8* | 55.1* | 48.8 | 48.0* | 67.5*
COc1ccc(Cl)cc1NC(=O)CCN1C(=O)NC(C)(C)C1=O | / | / | -1.8 | -5.1 | 4.7 | 16.7 | / | /

Screens from PubChem.
